PubChem BioAssay AID449762 (Southern Research Specialized Biocontainment Screening …, 2010)
Screen size: about 330,000 compounds; about 1,900 (0.58%) were called active. Inconclusive results (about 4%) are left out. The list is a sample of the results. Measured potencies and affinities stand elsewhere. A number with no mark means an inactive call. Rule as the data show it: inconclusive = inhibition above about 70% without an active follow-up result; inactive = below that.

Assay: M. tuberculosis growth inhibition, HTS (AID 449762);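 also: bacterial growth assessed after seven days of incubation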
Settings: M. tuberculosis H37Rv growth inhibition, 7H9 media; at 25 µM; hits give high values

| Structure (SMILES) | inhibition [%] |
| --- | --- |
| Cc1cccc(/C=C/C(=O)c2ccc(N3CCOCC3)cc2)c1 | -1.54 |
| CCC1CSC(Nc2ccc(C(=O)/C=C/c3ccc(Oc4ccccc4)cc3)cc2)=N1 (stereo unspecified) | 4.72 |
| Cc1ccc(N(CC(O)CN2C(=O)NC(C)(C)C2=O)S(=O)(=O)c2ccc([N+](=O)[O-])cc2)cc1 (stereo unspecified) | 0.97 |
| COC(=O)c1cc(C(=O)OC)[nH]n1 | -0.31 |
| COc1ccccc1NC(=O)N1CCCC1C(=O)NCc1ccccc1Cl (stereo unspecified) | 3.2 |
| Cc1ccc(S(=O)(=O)/N=C(\CN2CCCCC2)N2CCOCC2)cc1 | -3.15 |
| Cc1ccc(S(=O)(=O)/N=C(\CN2CCOCC2)N2CCOCC2)cc1 | 2.72 |
| CC(=O)c1c(C)[nH]c(C(=O)CSc2nc3ccccc3c(=O)n2CCCO)c1C | 10.8 |
| O=C(NC1CCOCC1)C1CCC(=O)N(Cc2ccc(Cl)cc2)C1 (stereo unspecified) | -7.32 |
| Cc1ccc(C(=O)C2CCOC(C)(C)C2)cc1 (stereo unspecified) | -6.79 |
| Cc1ccc(-c2csc(N3CCC[C@@H]3C(=O)NCCn3c(-c4ccncc4)nc4ccccc43)n2)cc1 | 58.4 |
| Cc1ccc(-c2csc(NCCn3c(-c4ccncc4)nc4ccccc43)n2)cc1 | -3.83 |
| COc1cc2c(cc1OC)CN(C1CCC(C)CC1)CC2 (stereo unspecified) | 8.03 |
| CC(C)N=C(NC#N)SCc1ccccc1F | -3.3 |
| CCNc1nc(C)nc2c1oc1ccccc12 | 2.03 |
| COc1ccc(CCNc2nc(C)nc3c2oc2ccccc23)cc1OC | 2 |
| COc1ccccc1NS(=O)(=O)c1cccc(C(=O)NN)c1 | -5.02 |
| COc1cc(NC(=O)Cc2ccc([N+](=O)[O-])cc2)c(C(=O)O)cc1OC | 20.1 |
| CN(C)c1ccc(C(=O)/C=C/c2cccnc2)cc1 | -3.39 |
| COc1cc(C(=O)/C=C/c2cccnc2)ccc1O | 52.2 |
| O=C(/C=C/c1cccnc1)c1ccccc1O | 4.14 |
| O=C(/C=C/c1cccnc1)c1ccc(O)cc1 | 2.21 |
| Cc1ccc2nc(-c3ccc(NC(=O)CCS(=O)(=O)c4ccccc4)cc3)sc2c1 | 1.52 |
| O=C(CN(Cc1ccco1)C(=O)CNS(=O)(=O)c1ccccc1)NCc1ccccc1 | 0.41 |

| Structure (SMILES) | inhibition [%] |
| --- | --- |
| Cc1ccc(N2C(=O)C3C4C=CC(CNC(=S)Nc5ccc(Cl)cc5)(O4)C3C2=O)cc1 (stereo unspecified) | 0.99 |
| Cc1ccc(NC(=O)Nc2ccc3c(c2)CCC3)c(C)c1 | -10.3 |
| Cc1ccc2[nH]c3nc(N/N=C/c4cccc(O)c4)nnc3c2c1 | 3.58 |
| O=Nc1ccc(NOC(=O)c2ccccc2)cc1 | 14 |
| Cc1ccc(C(=O)ONc2ccc(N=NC(=O)c3ccccc3O)cc2)cc1 | 2.47 |
| CCCn1c(C)cc(C(=O)CN2C(=O)c3cccc(N)c3C2=O)c1C | -10 |
| COc1ccc(-c2[nH]ncc2N=Nc2ccccc2)cc1 | 8.09 |
| Oc1ccc(Cl)cc1N=Nc1ccccc1 | -8.24 |
| CCOC(=O)c1[nH]c2ccccc2c1NC(=O)c1ccc(Br)o1 | -1.61 |
| CN(C)c1ccc(/C=C/c2cccc[n+]2[O-])cc1 | 1.21 |
| CN(C)c1ccc(/C=C/c2cc[n+](C)cc2)cc1 | 7.78 |
| Cc1cc(C(=O)OCC(=O)Nc2cccc(F)c2)c(C)n1C1CC1 | 0.41 |
| CCN(CC)CCn1c(SCC(=O)NCc2ccccc2)nc2c(sc3ccccc32)c1=O | 6 |
| CCN(CC)CCn1c(SCC(=O)Nc2ccc(F)cc2)nc2c(sc3ccccc32)c1=O | 4.95 |
| COCCn1c(-c2ccccc2)cc(C(=O)O)c1C | 6.01 |
| COc1ccc(CNC(=O)Nc2ccc(C)c(C)c2)cc1 | -5.48 |
| CC(=O)NC(=S)Nc1ccc(NC(=O)COc2ccc(Cl)cc2Cl)cc1 | 0.45 |
| CC(=O)Nc1ccc(NC(=O)COc2ccc(Cl)cc2Cl)cc1 | -0.58 |
| COC(=O)c1ccc(NC(=O)Cn2nc(SC)n(N)c2=S)cc1 | -4.09 |
| Cc1ccc(Sc2nc([N+](=O)[O-])nn2C)cc1 | 6.48 |
| Cn1nc([N+](=O)[O-])nc1Sc1ccc(Cl)cc1 | 0.18 |
| CC(=O)Nc1ccc(CN2CCN(CCc3ccccc3)C(CCO)C2)cc1 (stereo unspecified) | -3.1 |
| CCCCS/C(N)=N/N=C/c1ccccc1O | 1.14 |
| Cc1ccc(O)c(C=Nc2cc(C)ccc2O)c1 | -4.69 |

| Structure (SMILES) | inhibition [%] |
| --- | --- |
| COc1ccc(CCNc2nc(-c3ccc(O)cc3)cs2)cc1OC | 3.36 |
| C=CCCC(=O)N1CCCC(C(=O)c2cccc(OC)c2)C1 (stereo unspecified) | 5.01 |
| OC(CN1CCN(c2ccccc2)CC1)Cn1c2ccccc2c2ccccc21 (stereo unspecified) | 14.7 |
| CN1CCN(CC(O)Cn2c3ccccc3c3ccccc32)CC1 (stereo unspecified) | 6.36 |
| Cc1noc(C)c1COC(=O)c1ccc2c(c1)S(=O)(=O)c1ccccc1C2=O | -4.63 |
| Brc1ccc2c(c1)C(c1cccs1)=NNC(c1cccnc1)=N2 | 1.73 |
| NC(=O)CC(NC(=O)Cc1ccc(Br)cc1)c1ccc(N2CCN(c3ccccn3)CC2)c([N+](=O)[O-])c1 (stereo unspecified) | 2.89 |
| C[C@H](CO)N1C[C@H](C)[C@@H](CN(C)S(C)(=O)=O)Oc2c(NC(=O)C3CC3)cccc2C1=O | 1.46 |
| CCSC1=NC(C)(C)C=C(/C=C/c2ccc(Cl)cc2Cl)N1 | 46.6 |
| CC(C)SC1=NC(C)(C)C=C(/C=C/c2ccc(Cl)cc2Cl)N1 | 23.8 |
| COc1ccc(C(=O)Nc2cccc([N+](=O)[O-])c2)cc1Br | -1.62 |
| COc1nccc(-c2ccc(F)cc2)c1C#N | 6.03 |
| COc1ccc2[nH]c3c(Cl)ncnc3c2c1 | -0.24 |
| COc1ccc2c(c1)[nH]c1c(C)nccc12 | 34.6 |
| COc1ccc(NC(C)C(=O)N/N=C/c2c(O)ccc3ccccc23)cc1 (stereo unspecified) | -2.98 |
| CN(C)S(=O)(=O)N1CCCN(S(=O)(=O)N(C)C)CC1 | -7.77 |
| Cc1ccc(NC(=O)Cc2ccc(Cl)cc2)cc1S(=O)(=O)N1CCCCCC1 | -4.17 |
| CCCCC(=O)Nc1ccc(C)c(S(=O)(=O)N2CCCCCC2)c1 | -1.76 |
| Cc1c(NC(=O)CC2NC(=O)NC2=O)c(=O)n(-c2ccccc2)n1C (stereo unspecified) | 4.59 |
| Cc1ccc(NC(=O)CSc2nc(N)cc(=O)[nH]2)cc1S(=O)(=O)N1CCCCCC1 | -1.26 |
| Cc1ccc(C(=O)NNS(=O)(=O)c2ccccc2[N+](=O)[O-])cc1 | 4.03 |
| Cc1ccc(S(=O)(=O)NNC(=O)c2ccc(O)cc2)cc1 | 9.92 |
| C#CC[N+]1(C)C2CCC1CC(O)C2 (stereo unspecified) | 6.2 |
| COC(=O)/C(=C\c1c(OC)cc(OC)cc1OC)C(=O)c1ccc2c(c1)OCO2 | 17 |

| Structure (SMILES) | inhibition [%] |
| --- | --- |
| CCN1C(=O)CSc2ccc(C(=O)NCc3ccccc3)cc21 | -4.41 |
| CC(=O)n1cc(C=C2C(=O)NC(=O)NC2=O)c2ccccc21 | 6.36 |
| CC(=O)O/C(=C\c1cn(C(C)=O)c2ccccc12)C(=O)O | -13.8 |
| Cc1oc(-c2ccc(Cl)cc2)nc1CS(=O)CC(=O)NC1CCCC1 (stereo unspecified) | -1.04 |
| COc1cccc(N=Nc2c(N)[nH]n3c(=O)cc(-c4ccccc4)nc23)c1 | 54.1 |
| Nc1[nH]n2c(=O)cc(-c3ccccc3)nc2c1N=Nc1ccc(S(N)(=O)=O)cc1 | 6.74 |
| Cc1ccc(CNc2nc3ccccc3n3cnnc23)cc1 | -11.5 |
| CCc1ccc(Nc2oc(C)cc(=O)c2C(C)=O)cc1 | 70 |
| C/C(=N\N=C(/N)SC1CC(=O)N(c2cccc(Cl)c2)C1=O)c1cccs1 (stereo unspecified) | 15.1 |
| C/C(=N\N=C(/N)SC1CC(=O)N(c2ccccc2)C1=O)c1cccs1 (stereo unspecified) | -5.01 |
| O=C(C1CC=CCC1)N1CCC(CO)(Cc2ccc(Cl)cc2)CC1 (stereo unspecified) | 14.7 |
| CCCCNc1nc(Nc2ccc(C)c(Cl)c2)c2cnn(C)c2n1 | 10.1 |
| CCCNc1nc(Nc2ccc(C)c(Cl)c2)c2cnn(C)c2n1 | 14.2 |
| CC(C)(C)/C(Cn1cncn1)=N\OC(=O)Nc1ccc(Cl)cc1 | 11.8 |
| CN(Cc1nccs1)C(=O)CC1C(=O)NCCN1Cc1ccc(-c2ccccc2)cc1 (stereo unspecified) | -5.55 |
| Cc1nc2cc(C(=O)N3CCC4(CC3)OCCO4)ccc2n1-c1ccc(Br)cc1 | 9.84 |
| CC(C)OC(=O)CSc1nc(N2CCOCC2)c2c(c1C#N)CC(C)(C)OC2 | 35.4 |
| COC(=O)CSc1nc(N2CCOCC2)c2c(c1C#N)CC(C)(C)OC2 | 4.99 |
| Cc1ccc(N(C(=O)Cn2nnc(-c3ccc(F)cc3)n2)C(C(=O)NC(C)(C)C)c2ccncc2)cc1 (stereo unspecified) | 7.5 |
| C#Cc1ccc(CN2CCN(Cc3ccsc3)C(CCO)C2)cc1 (stereo unspecified) | -1.98 |
| N#CCCN(C(=O)COC(=O)CNC(=O)c1ccc(-c2ccccc2)cc1)c1ccc(F)cc1 | 67.5 |
| CCCCc1ccc(/C(C)=N/NC(=O)C2CCCC2)cc1 | -4.47 |
| C/C(=N\NC(N)=S)c1ccccc1 | 0.26 |
| Cc1ccccc1C(=O)Nc1cccc(N)c1 | -3.59 |
